ALDH1A1 inh: ALDH1A1 (human) enzyme inhibition; P00352; Purified ALDH1A1, NADH fluorescence, propionaldehyde substrate; Potency, µM (doses to about 75.3 µM), for inactives: top-dose activity, negative = inhibition, usual class: inhibitors; 220,000 tested, 7.3% active; AID 1030; active means well fitted inhibition curve with a large enough effect, not every such curve was filed as active; inconclusive means small, poorly fitted or top-dose-only effect, or another doubt; inactive means no such curve, though single readings can be large or run the other way;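 further: plate controls were no enzyme wells and a reference inhibitor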
HPGD block: blocks human HPGD enzyme activity; P15428; purified HPGD, NADH fluorescence kinetic, PGE2 substrate; Potency, µM, for inactives: at the top dose activity change, negative = inhibition, actives largely listed as inhibitors; 150,000 tested, 4.3% active; active means well fitted inhibition curve with a large enough effect, not every such curve was filed as active; inconclusive means small, poorly fitted or top-dose-only effect, or another doubt; inactive means no such curve, though single readings can be large or run the other way
Target sequence (P15428 whole entry, looked up): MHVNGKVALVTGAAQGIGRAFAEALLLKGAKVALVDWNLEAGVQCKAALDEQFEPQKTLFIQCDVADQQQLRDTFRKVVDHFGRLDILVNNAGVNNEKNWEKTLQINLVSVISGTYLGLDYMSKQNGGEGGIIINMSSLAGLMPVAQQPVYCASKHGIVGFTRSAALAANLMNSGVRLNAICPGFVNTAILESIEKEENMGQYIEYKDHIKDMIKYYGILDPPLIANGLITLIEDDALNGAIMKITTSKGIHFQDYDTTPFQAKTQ
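20 nM HPGD preincubated 15 min at room temperature with compound in 50 mM Tris-HCl pH 8, 0.01% Tween 20. Started with 1 mM NAD+ and 30 uM prostaglandin E2; NADH fluorescence (360/450 nm) read 5 times over 30-s intervals, last minus first.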
Tau fluor cs: counter-screen for tau fibril formation inhibitors; 280,000 tested, 0.93% active; AID 1463; Potency, µM (highest dose often 57.7 µM), inactives show at the highest dose activity change, negative = decrease; tau K18 P301L Alexa594 fluorescence, heparin fibrillization; further: nearly all actives have a fitted effect of over 55% in size
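Human tau K18 P301L (15 uM unlabeled, 0.24 uM Alexa 594-labeled) in 100 mM sodium acetate pH 7 with 20 uM heparin, 6 hr at 37 C. ThT 30 uM added, 1 hr ambient; Alexa 594 FP and total fluorescence read at 555/632 nm.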
Tau FP inhib: inhibitors of human tau fibril formation | K18 P301L tau heparin fibrillization, Alexa594 FP, 6 h | 280,000 tested, 0.39% active | P10636 | Potency, µM (titrated, usually from 57.7 µM), for the others: top-dose activity, negative = inhibition, most hits filed as inhibitors; further: nearly all actives have a fitted effect of over 55% in size
Target sequence (P10636 561-689 P618L limits assumed): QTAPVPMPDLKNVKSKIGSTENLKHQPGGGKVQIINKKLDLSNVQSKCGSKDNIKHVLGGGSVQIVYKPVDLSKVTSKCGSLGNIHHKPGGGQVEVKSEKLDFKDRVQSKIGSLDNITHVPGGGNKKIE
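Read-out: fluorescence polarization of Alexa 594-labeled tau (0.24 uM), 555 nm excitation, 632 nm emission. Mixtures held 15 uM unlabeled K18 P301L, compound and 20 uM heparin, pH 7 acetate buffer, incubated 6 hr at 37 C.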
Tau ThT inhib: blocks human tau fibril formation measured by thioflavin T | Potency, µM (doses to about 57.4 µM), for inactives: at the top dose activity, negative = inhibition, actives largely listed as inhibitors | 270,000 tested, 2.1% active | recombinant tau K18 P301L (four-repeat tau fragment), heparin-induced fibrillization, ThT fluorescence | P10636; further: nearly all actives have a fitted effect of over 55% in size
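Aggregation was driven by heparin (20 uM final) acting on recombinant tau […] bearing P301L in 100 mM sodium acetate pH 7; fibrils were detected with Thioflavin T.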
NPSR antag: neuropeptide S receptor (human) antagonism, cAMP. Q6W5P4. Potency, µM (highest dose often 38.3 µM), inactives show at the highest dose activity change, negative = inhibition, most hits filed as inhibitors. CHO-NPSR cells, cAMP TR-FRET, antagonist mode. 220,000 tested, 1% active; further: nearly all actives have a fitted effect of over 50% in size
* marks the source's active call; other numbers are inactive results; ? = inconclusive; · = no result shown; ! = a repeat was not active; [ ] = another dose, or the depositor's remark. In the library only some 9.5% were active in any assay of this set; here they are far more common. Unless noted, the call rests on the fitted dose curve; in most records, active means well fitted curve in the direction sought with a large enough effect; inconclusive means small, poorly fitted or top-dose-only effect, or another doubt; inactive means no such curve, though single readings can be large; an effect the other way counts as inactive or inconclusive. Unless noted, on the % scale 0 is the no-effect control and ±100 the full control effect; potency means the concentration at half of the fitted maximal effect.

SMILES	ALDH1A1 inh	HPGD block	Tau fluor cs	Tau FP inhib	Tau ThT inhib	NPSR antag
O=C(c1ccc(CNS(=O)(=O)c2ccccc2)cc1)N1CCC2(CC1)OCCO2	8.91µM*	?	-13.9%	2.5%	?	?
N#CC(Cl)(Cl)Cl	20µM*	-2.7%	·	·	·	·
Cc1ccc(NC(=O)CN2C(=O)CN=C(c3ccccc3)c3ccccc32)c(C)c1	·	·	-16.3%	-7.2%	-11.9%	·
COc1cc(-c2ccc(=O)[nH]n2)ccc1OC(F)F	-7.9%	20µM*!	-3.3%	-1.9%	-2.5%	-7.6%[46.1 µM]
O=c1[nH]c(=O)n(C2CCCCC2)c(O)c1C=Nc1ccc(N2CCOCC2)cc1	-0.4%	?	6.9%	2.5%	4.6%	27.3%
C1=CC2C3C=CC(C3)C2C1 (centres undefined)	22.4µM*	-9.5%	·	·	·	·
Cc1ccccc1-c1cncnc1NCCc1cnc[nH]1	0.1%	-3.2%	-7.3%	-9.8%	-4.0%	·
CCc1c(C(=O)OC)ncc2[nH]c3cc(OC)c(OC)cc3c12	?	-29.9%	15.8µM*[quencher]	5.9%	?	-14.7%[46.1 µM]
COc1ccc(/C=C2/C(=O)NC(=O)N(c3ccccc3)C2=O)cc1CN1C(=O)c2ccccc2C1=O	·	·	-14.7%	-0.7%	?	9.2%
Cc1cc(C)c(Cn2c(C(=O)O)c(C=O)c3ccccc32)c(C)c1	14.1µM*	·	2.6%	-0.5%	-6.3%	-32.7%
COc1ccc(C2N(c3cc(C)on3)C(=O)C3CCCN32)cc1 (centres undefined)	?	·	3.6%	-3.8%	-1.0%	17.1%
CCOP(=S)(OCC)Oc1cc(C)oc(=O)c1	7.94µM*	·	-1.7%	?	?	-21.1%
O=c1[nH]c(=S)[nH]c(O)c1N=Nc1ccc(SC(F)F)cc1	20µM*	·	-20.0%	-15.9%	3.55µM*	14.5%
COc1ccccc1N1C(=O)NC(=O)/C(=C/c2ccc3c4c(cccc24)CC3)C1=O	?	·	-10.8%	-0.1%	-6.8%	10µM*
O=C(Oc1ccccc1)N1CCC[C@@]2(CCN(Cc3cc(C(F)(F)F)cc(C(F)(F)F)c3)C2)C1	1.0%	1.1%	·	·	·	·
O=C1NC(=O)N(Cc2ccc(F)cc2)C(=O)/C1=C\c1ccc([N+](=O)[O-])s1	·	·	?	0.355µM*	·	-15.0%
CCOc1ccc(-n2c(O)c(N=Nc3c(C)n(C)n(-c4ccccc4)c3=O)c(=O)[nH]c2=O)cc1	15.8µM*	·	-17.9%	-6.9%	?	4.6%
Cc1cccc(N2C(=O)CSC23C(=O)N(CC(=O)Nc2cccc(Cl)c2)c2ccccc23)c1 (centres undefined)	·	·	?	25.1µM*	11.4%	·
O=C1NC(=O)N(Cc2ccco2)C(=O)/C1=C/c1ccc(-c2cccc([N+](=O)[O-])c2)o1	7.08µM*	5.01µM*	-14.9%	6.2%	?	?
CN1C(=O)NC(=O)[C@]2(Cc3ccccc3N3CCN(c4ccccc4)CC32)C1=O (some centres undefined)	25.1µM*	-12.3%	-20.7%	-9.4%	?	-6.8%[46.1 µM]
CCOc1ccc(CC2C(=O)NC(=O)N(c3ccc(CC)cc3)C2=O)cc1 (centres undefined)	22.4µM*	-12.6%	-6.6%	-3.0%	-9.0%	5.8%[46.1 µM]
C=C1C(O)C2OC3(CCC(/C=C/C(C)C4CC(C)=CC5(OC(CC(C)(O)C(=O)O)CCC5O)O4)O3)CCC2OC1C(O)CC(C)C1OC2(CCCCO2)CCC1C (centres undefined)	3.4%[2.48 µM]	-1.6%	-8.6%[2.34 µM]	?	-6.4%[2.31 µM]	·
Brc1c(Br)c(Br)c2n[nH]nc2c1Br	?	?	-15.7%	?	3.3%	-7.6%[46.1 µM]
O=C1NC(=O)[C@]2(Cc3ccccc3N3CCN(c4ccccc4)CC32)C(=O)N1Cc1ccccc1 (some centres undefined)	22.4µM*	-16.5%	-20.1%	?	31.6µM*	-25.1%[46.1 µM]
Cc1cc(N2C(=O)C3CCCN3C2c2sccc2C)no1 (centres undefined)	1.58µM*	·	7.8%	0.4%	4.5%	-7.7%[46.1 µM]
SMILES	ALDH1A1 inh	HPGD block	Tau fluor cs	Tau FP inhib	Tau ThT inhib	NPSR antag
O=c1[nH]c(=S)n(-c2ccc(Cl)cc2)c(O)c1C=Nc1ccc(N2CCOCC2)cc1	0.6%	·	?	-7.2%	25.1µM*	-19.8%
O=C(c1cc(C(=O)NCc2ccccc2)c(=O)n(Cc2ccccc2)c1)c1cc(Br)ccc1O	-14.1%	10µM*	9.3%	1.6%	10.6%	-24.1%
COc1ccccc1N1C(=O)NC(=O)/C(=C/c2ccc([N+](=O)[O-])s2)C1=O	·	·	?	31.6µM*	·	-1.2%
CC(=O)Nc1cc(C(=O)N2CCC3(CC2)OCCO3)ccc1Sc1ccc(F)cc1	2.99µM*	·	0.7%	3.4%	0.0%	2.2%
Cc1ccc(O)c(C(=O)c2cc(C(=O)NCc3ccccc3)c(=O)n(Cc3ccccc3)c2)c1	?	-29.3%	-23.4%	-5.8%	-3.5%	-48.3%
Cc1c(C(=O)NCCC2=CCCCC2)oc2ccc(S(=O)(=O)N3CCC4(CC3)OCCO4)cc12	22.4µM*	-18.0%	-13.1%	9.9%	-15.4%	?
O=P(c1ccccc1)(c1ccccc1)N1CC2(CC2)CC(O)(c2ccccc2)C1 (centres undefined)	-9.4%	-10.6%	-6.3%	3.5%	-4.7%	·
CCCc1cc2c(n1Cc1ccco1)C(C)C1CN(C(=O)c3ccccc3)C(C)(C(=O)OC)C21 (centres undefined)	?	?	-12.0%	?	22.4µM*	·
O=C(c1ccc2c(c1)N(Cc1c(F)cccc1Cl)C(=O)c1ccccc1S2)N1CCC2(CC1)OCCO2	·	·	-14.4%	1.4%	-12.6%	·
CC(C)Oc1ccc(C(=O)Nc2ccc3c(c2)CCCN3C(=O)c2cccs2)cc1	·	·	-23.4%	5.2%	?	·
COc1cccc(CN2C(=O)C3(SCC(=O)N3c3ccc(C)c(Cl)c3)c3ccccc32)c1 (centres undefined)	·	·	-15.2%	-11.0%	?	·
Cc1ccc(NC(=[OH+])c2cc3ccccc3cc2O)c(C)c1.Cc1ccc(NC(=[OH+])c2cc3ccccc3cc2O)c(C)c1.[Ni]	-19.6%[13.5 µM]	1.78µM*	·	·	·	·
Fc1ccc2c(c1)nnn2C1CCN(Cc2nnnn2C2CCCCC2)CC1	12.6µM*	-11.6%	-13.4%	0.1%	-11.1%	?
O=C(NC1CCCCCC1)c1ccc[nH]c1=S	?	·	3.5%	4.5%	-1.2%	0.2%
C=CC[C@]1(O)CCC2C3CCC4=CCCCC4C3CCC21C (some centres undefined)	?	-9.6%	-5.2%	2.9%	-11.3%	·
CC(C)n1c(=O)c(C=Nc2ccc(F)cc2)c(O)n(Cc2ccco2)c1=O	11.2µM*	-29.6%	-13.1%	4.9%	-11.2%	-25.2%

Screening results: PubChem, National Center for Advancing Translational Sciences (NCATS)
